Assay results as given in PubChem BioAssay (Tox21).
Inconclusive results are not listed. A call without a number means that no potency is given here. Calls of active or inactive are those of the source. The call rests on the fitted dose curve; in most records, active means well fitted cell-killing curve with a large enough effect in the repeat runs; inconclusive means weak or mixed curves, or effect the other way; inactive means flat fitted curve, though single readings scatter.

Assay: cAMP Responsive Elements (CRE) small molecule agonists, cell-based qHTS assay: qHTS cell viability counter screen (AID 2060914);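 further: viability read after 3 h of compound exposure; nearly all actives have a fitted effect of over 50% in size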
Conditions: CRE-bla HEK293T viability, CellTiter-Glo luminescence, 5 h; series mostly up to 92.4 µM
Description: National Center for Advancing Translational Sciences [NCATS]
Division of Preclinical Innovation [DPI]
U.S. Environmental Protection Agency [EPA]
National Institutes of Environmental Health Sciences [NIEHS]
National Toxicology Program [NTP]
U.S. Food and Drug Administration [FDA]
CREB (cyclic-AMP Responsive Element Binding Protein) is a cellular transcription factor. It binds to certain DNA sequences called cAMP Responsive Elements (CRE) and regulates the transcription of the genes. […] This cell line can be used to find agonists/antagonists of the cyclic AMP signaling pathway. The activation of the report gene under culture conditions can be detected by fluorescence intensity. This cell line has been used to screen the Tox21 10K compound library to identify agonists that induce oxidative stress. The cytotoxicity of the Tox21 compound library against the CRE-bla cell line was tested in parallel by measuring the cell viability using CellTiter-Glo assay (Promega, Madison, WI) in the same wells.
Tox21 Assay Protocol Summary:
CRE-bla Hek 293T cells were suspended in assay medium (DMEM containing 10% dialyzed FBS, 0.1 mM NEAA, 1 mM sodium pyruvate and 25 mM HEPES) and dispensed at 2,000 cells/5 uL /well into 1536-well black wall/clear bottom plates using a Multidrop Combi (ThermoFisher Scientific, Waltham, MA) dispenser. After the assay plates were incubated at 37 C/5% CO2 for 18 hrs, 23 nL of compounds dissolved in DMSO, positive controls or DMSO only was transferred to the assay plate by a pintool workstation (Kalypsys, San Diego, CA). After the plates were incubated at 37 C/5% CO2 for 3 hrs, 1 uL of LiveBLAzer B/G FRET substrate (Invitrogen, Carlsbad, CA) was added to each well using Bioraptr Flying Reagent Dispenser (FRD, Aurora Discovery, San Diego, CA). The plates were incubated at room temperature for 2 h, then fluorescence intensities were measured using an Envision plate reader (PerkinElmer, Shelton, CT) at Excitation 405nm, Emission 460nm and 530nm. The % activity was determined from the ratio of 460nm/530nm. For cell viability readout that measures cytotoxicity, 4 uL /well of CellTiter-Glo reagent was added into the assay plates using Bioraptr FRD. After 30 min incubation at room temperature, the luminescence intensity in the assay plates was measured using a ViewLux (PerkinElmer, Shelton, CT) plate reader.

Compound	Potency
CCC1(c2ccccc2)C(=O)NC(=O)NC1=O	inactive
O=c1[nH]c(=O)n(Cl)c(=O)n1Cl	inactive
c1ccc2c(c1)OCC(C1=NCCN1)O2 (stereo not given)	inactive
Nc1ccc([N+](=O)[O-])cc1N	inactive
OC(c1ccc(Cl)cc1)(c1cncnc1)c1ccccc1Cl (stereo not given)	inactive
O=P(O)(O)CN(CP(=O)(O)O)CP(=O)(O)O	inactive
COP(=S)(OC)Oc1ccc(S(=O)(=O)N(C)C)cc1	inactive
CCOC(=O)CC(SP(=O)(OC)OC)C(=O)OCC (stereo not given)	inactive
Clc1cccc2ccccc12	inactive
C#C[C@]1(O)C=C[C@H]2[C@@H]3CCC4=CC(=O)CC[C@@H]4[C@H]3CC[C@@]21CC	inactive
C#CC(C)(C)O	inactive
COc1ccc(C=O)cc1	inactive
COc1ccc(-c2ccccc2)cc1NNC(=O)OC(C)C	inactive
CC(Cl)(Cl)[N+](=O)[O-]	inactive
CN(N=O)C(N)=O	inactive
CCCCN(CCCC)C(=S)[S-].CCCCN(CCCC)C(=S)[S-].[Ni+2]	inactive
O=[N+]([O-])c1c(Cl)c(Cl)c(Cl)c(Cl)c1Cl	inactive
Clc1ccc2ccccc2c1	inactive
C#CCOC(C(=O)OCCN(C)C)(c1ccccc1)c1ccccc1	inactive
CCOc1cccc(C2(N3CCN(c4ccccc4)CC3)CCC(C)CC2)c1 (stereo not given)	inactive

Compound	Potency
OC(O)C(Cl)(Cl)Cl	inactive
O=C(Cl)CCl	inactive
C/C(=C\c1ccccc1)[N+](=O)[O-]	inactive
ClC(Cl)(Cl)C(Cl)(Cl)Cl	inactive
OCCBr	inactive
O=S(=O)(C(Cl)(Cl)Cl)C(Cl)(Cl)Cl	inactive
OCC(c1ccc(Cl)cc1)c1ccc(Cl)cc1	inactive
ClC(Cl)C(Cl)Cl	inactive
CCOP(=O)(N=C1SCCS1)OCC	inactive
CN(C)c1ccccc1	inactive
O=C(O)C(F)(F)C(F)(F)C(F)(F)C(F)(F)C(F)(F)F	inactive
CC1=C2C[C@H]3[C@@H](CC=C4C[C@@H](O)CC[C@@]43C)[C@@H]2CC[C@]12O[C@@H]1C[C@H](C)CN[C@H]1[C@H]2C	inactive
CC(C)(CCl)C(=O)Cl	inactive
O=NN(c1ccccc1)c1ccccc1	inactive
NC(=S)C(N)=S	inactive
c1ccc2c(c1)oc1ccccc12	inactive
CC(Cl)CN(C)C (stereo not given)	inactive
CC(C=O)Cc1ccc2c(c1)OCO2 (stereo not given)	inactive
Cl	inactive
CN(C)C1CCCCC1	inactive
